Laboratory results published in PubChem BioAssay.

Assays:
[1] = test system: Botulinum neurotoxin type F light chain protease (Clostridium botulinum); assay: Clostridium botulinum type F light chain protease inhibitors, microsphere substrate cleavage, validation (AID 588459); conditions: multiplex microsphere protease substrate cleavage assay, flow cytometry; at 10 µM; stronger effect = higher value
[2] = target: Botulinum neurotoxin type A (Clostridium botulinum) (UniProt P0DPI0); assay: BoNT/A light chain protease inhibitors, biochemical, multiplex microsphere flow cytometry, validation set (AID 588460); conditions: at 10 µM, stronger effect = higher value
Botulinum neurotoxin type A (Clostridium botulinum), sequence (P0DPI0 whole entry, looked up): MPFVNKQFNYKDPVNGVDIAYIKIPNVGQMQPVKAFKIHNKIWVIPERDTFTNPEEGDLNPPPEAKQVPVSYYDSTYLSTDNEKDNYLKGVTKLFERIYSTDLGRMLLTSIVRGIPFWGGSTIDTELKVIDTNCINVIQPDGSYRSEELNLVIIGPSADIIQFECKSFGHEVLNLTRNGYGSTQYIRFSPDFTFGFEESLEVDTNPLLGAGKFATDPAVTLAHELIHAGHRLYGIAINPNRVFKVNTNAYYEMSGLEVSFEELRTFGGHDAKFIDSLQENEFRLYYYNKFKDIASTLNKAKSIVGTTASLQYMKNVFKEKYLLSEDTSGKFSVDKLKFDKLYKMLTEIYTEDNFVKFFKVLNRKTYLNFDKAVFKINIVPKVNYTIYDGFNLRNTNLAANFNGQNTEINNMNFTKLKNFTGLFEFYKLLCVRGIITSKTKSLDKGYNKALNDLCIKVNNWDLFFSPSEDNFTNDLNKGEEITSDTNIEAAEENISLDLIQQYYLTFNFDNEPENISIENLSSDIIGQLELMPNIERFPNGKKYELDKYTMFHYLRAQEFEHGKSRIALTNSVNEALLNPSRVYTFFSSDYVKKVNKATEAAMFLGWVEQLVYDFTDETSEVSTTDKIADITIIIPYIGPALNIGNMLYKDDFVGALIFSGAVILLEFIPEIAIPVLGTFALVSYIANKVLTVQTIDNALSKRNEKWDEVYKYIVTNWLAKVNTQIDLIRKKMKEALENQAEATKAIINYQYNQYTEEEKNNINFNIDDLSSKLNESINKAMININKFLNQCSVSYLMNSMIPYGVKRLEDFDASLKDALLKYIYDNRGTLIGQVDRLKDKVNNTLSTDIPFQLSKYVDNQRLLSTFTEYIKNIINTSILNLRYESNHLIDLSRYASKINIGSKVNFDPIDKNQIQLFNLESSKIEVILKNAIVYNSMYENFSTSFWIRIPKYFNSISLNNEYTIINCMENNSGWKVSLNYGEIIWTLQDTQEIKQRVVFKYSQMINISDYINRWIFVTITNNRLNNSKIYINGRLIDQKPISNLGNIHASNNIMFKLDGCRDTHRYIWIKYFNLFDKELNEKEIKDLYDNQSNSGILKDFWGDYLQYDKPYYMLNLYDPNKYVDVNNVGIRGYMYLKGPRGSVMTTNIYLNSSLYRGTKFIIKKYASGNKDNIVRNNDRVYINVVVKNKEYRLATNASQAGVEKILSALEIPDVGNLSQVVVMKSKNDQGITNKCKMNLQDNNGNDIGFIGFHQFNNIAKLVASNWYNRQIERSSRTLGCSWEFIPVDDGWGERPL

[3] = target: Lethal factor (Bacillus anthracis) (UniProt P15917); assay: Bacillus anthracis lethal factor inhibition, microsphere flow cytometry protease assay, validation at 10 µM (AID 588461); conditions: multiplex microsphere protease cleavage assay, stronger effect = higher value
Lethal factor (Bacillus anthracis), sequence (P15917 whole entry, looked up): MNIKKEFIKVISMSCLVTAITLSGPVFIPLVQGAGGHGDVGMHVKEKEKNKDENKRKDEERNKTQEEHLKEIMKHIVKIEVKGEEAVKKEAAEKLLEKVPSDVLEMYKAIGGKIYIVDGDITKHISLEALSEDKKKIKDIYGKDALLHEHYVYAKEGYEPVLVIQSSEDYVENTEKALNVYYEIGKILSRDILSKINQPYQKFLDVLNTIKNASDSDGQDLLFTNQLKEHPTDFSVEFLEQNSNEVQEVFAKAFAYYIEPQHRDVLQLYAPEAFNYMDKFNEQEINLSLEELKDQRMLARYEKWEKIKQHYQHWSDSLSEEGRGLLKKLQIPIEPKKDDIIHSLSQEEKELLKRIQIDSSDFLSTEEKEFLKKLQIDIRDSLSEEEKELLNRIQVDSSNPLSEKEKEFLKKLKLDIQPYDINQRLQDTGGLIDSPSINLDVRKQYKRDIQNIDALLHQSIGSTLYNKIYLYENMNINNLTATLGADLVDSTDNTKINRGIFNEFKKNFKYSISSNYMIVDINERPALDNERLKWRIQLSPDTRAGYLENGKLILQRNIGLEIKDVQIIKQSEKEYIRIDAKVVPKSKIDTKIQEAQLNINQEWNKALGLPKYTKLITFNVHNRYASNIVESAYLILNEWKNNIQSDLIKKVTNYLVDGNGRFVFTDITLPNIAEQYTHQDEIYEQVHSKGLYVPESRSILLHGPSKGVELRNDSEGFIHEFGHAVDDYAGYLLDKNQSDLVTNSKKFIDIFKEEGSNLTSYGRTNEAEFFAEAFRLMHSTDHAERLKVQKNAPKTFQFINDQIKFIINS

Measured: inhibition

COc1ccc2c(c1)C=CC1(O2)N(CCO)c2ccccc2C1(C)C (stereo not drawn)
inactive: [1] 3% | [2] -0.7% | [3] -7.3%

O=C1c2ccccc2C(=O)C1c1ccccc1
inactive: [1] -2.6% | [2] 0.2% | [3] 9.8%

Nc1nnc(CSCc2ccc(Cl)cc2Cl)s1
inactive: [1] 0.7% | [2] -0.6% | [3] 6.8%

O=C1NCC2=C1C(c1ccccc1)Nc1ccccc1N2 (stereo not drawn)
inactive: [1] 2.4% | [2] 0.1% | [3] -4.9%

O=C(CCC1CCCN(C(=O)c2ccsc2)C1)NCc1ccc(F)c(F)c1 (stereo not drawn)
inactive: [1] 2.2% | [2] -0.6% | [3] -6.8%

O=C1OCCN1/N=C/c1ccc([N+](=O)[O-])o1
inactive: [1] 2.9% | [2] -0.4% | [3] -8.7%

CC(C)NCC(O)COc1ccc(CCOCC2CC2)cc1 (stereo not drawn)
inactive: [1] -0.9% | [2] -3.6% | [3] 1.3%

Cc1ccc(S(=O)(=O)NC(=O)Nc2cc(C)ccc2F)cc1
inactive: [1] 3% | [2] -0.1% | [3] -4.1%

CCOC(=O)c1cnc2ccc(C(=O)OC)cc2c1Nc1ccc2c(c1)OCCO2
inactive: [1] -0.5% | [2] 0.1% | [3] -1.2%

COc1cc(C=NCC2OCCc3ccccc32)cc(OC)c1 (stereo not drawn)
inactive: [1] 5.8% | [2] 0.3% | [3] 3.3%

COc1ccc(-c2cc(=O)oc3c(C)c(O)c(CN(C)C)cc23)cc1
inactive: [1] 11.3% | [2] 0.6% | [3] -2.1%

O=C(N/N=C\c1cc([N+](=O)[O-])ccc1N1CCOCC1)c1ccccn1
inactive: [1] -0.1% | [2] -1.3% | [3] 2.6%

COCCn1c(/C=C/c2ccccc2)nc2ccccc21
inactive: [1] -1.2% | [2] 0% | [3] -3.4%

COc1ccc(OC)c(NC2=C(Cl)C(=O)N(Cc3ccccc3)C2=O)c1
inactive: [1] 0% | [2] -2.2% | [3] -12.4%

CCc1cn([C@H]2C[C@H](O)[C@@H](CO)O2)c(=O)[nH]c1=O
inactive: [1] -0.5% | [2] -2.2% | [3] 1.6%

COc1cccc(CC(=O)NCC2COc3ccccc3O2)c1OC (stereo not drawn)
inactive: [1] -2.4% | [2] 0.4% | [3] 0.6%

C=CCOc1ccc(C(=O)CC)cc1OC
inactive: [1] 0.6% | [2] -0.5% | [3] -1.9%

COc1cc(C2Nc3ccccc3C(=O)N2c2ccccc2)ccc1O (stereo not drawn)
inactive: [1] 0.9% | [2] 0% | [3] -4.4%

COc1ccc(CCNC(=S)NC(=O)/C=C/c2ccc(C)cc2)cc1OC
inactive: [1] 0.1% | [2] -1.3% | [3] -7.3%

NCCOc1ccccc1OCCN
inactive: [1] 1.6% | [2] -0.4% | [3] -4.4%

CC(C)(C)OC(=O)COc1cc(OCC(=O)OC(C)(C)C)c2c(=O)cc(-c3ccccc3)oc2c1
inactive: [1] 1.4% | [2] 0.8% | [3] -7.2%

Cc1nc(C(=O)Nc2ccccc2Cl)cc2c1[nH]c1ccccc12
inactive: [1] -0.3% | [2] -0.9% | [3] -4.5%

C[C@]12CC[C@@H]3c4ccc(OS(=O)(=O)O)cc4CC[C@H]3[C@@H]1CCC2=O
inactive: [1] -0.1% | [2] -0.2% | [3] -0.2%

O=C(NCc1ccc(N2CCCC2=O)cc1)c1ccc(F)cc1
inactive: [1] 5.2% | [2] -0.6% | [3] -3.8%

CCOC(=O)c1cccc(P(C)(C)=O)c1
inactive: [1] -1.1% | [2] -0.5% | [3] -5%

COc1cc(=O)n(C)c2ccccc12
inactive: [1] -9.2% | [2] -2.1% | [3] -7.3%
